Data reported in PubChem BioAssay AID951 (NMMLSC, 2007).
The campaign covered roughly 190,000 compounds. About 140 (0.074%) were called active. Rule as the data show it: active = inhibition above about 40%. What follows is part of a selection rich in actives, with near analogues and random picks from the rest.

What follows are compounds tested against Bcl-2-like protein 10 (Homo sapiens) (UniProt Q9HD36) (assay: Bcl-B and Bim peptide interaction disruptors – biochemical, multiplexed, human Bcl-2 family, primary screen (AID 951;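 also: 0% = tracer peptide without compound and 100% = reference inhibitor peptide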)). Details: bead-based flow cytometry, Bim peptide-Bcl-B binding; at 10 µM; active compounds read high.
Chain of Bcl-2-like protein 10 (Homo sapiens) (Q9HD36 whole entry, looked up): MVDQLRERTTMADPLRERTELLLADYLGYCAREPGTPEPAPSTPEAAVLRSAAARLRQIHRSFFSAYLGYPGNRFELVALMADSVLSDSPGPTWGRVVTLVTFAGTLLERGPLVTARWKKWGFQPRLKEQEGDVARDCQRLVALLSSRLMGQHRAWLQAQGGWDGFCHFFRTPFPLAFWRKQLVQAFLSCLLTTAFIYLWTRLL

inhibition, inactive:
O=C(CSC1CC(=O)N(CCc2ccccc2)C1=O)Nc1ccc(Cl)cc1 (stereo unspecified) -5%
O=C(NC1CCCCC1)C1CCCN(S(=O)(=O)c2ccc(Br)s2)C1 (stereo unspecified) -6%
CCC(C(=O)OCC(=O)Nc1c(Cl)cc(Cl)cc1Cl)c1ccccc1 (stereo unspecified) -7%
CCCN(CCC)c1c([N+](=O)[O-])c(=O)oc2ccccc12 32%
O=C(CCc1ccccc1)Nc1ccc(NC(=O)C2CCCCC2)nc1 0%
Cc1ccc(CC2CC(=O)N(c3nc(C)cc(C)n3)C2=O)cc1 (stereo unspecified) -1%
O=[N+]([O-])c1cccc(/C([O-])=C(/C(=S)Nc2ccccc2F)[n+]2ccccc2)c1 -16%
COC(=O)C1CCN(C(=O)c2cc(=O)[nH]c3ccccc23)CC1 -1%
CN(C)c1ccc(C(=S)N2CCN(C(=S)Nc3ccc(Cl)cc3)CC2)cc1 -6%
CNC(=O)C(=O)N/N=C/c1ccccn1 2%
NC(=O)Cn1nc([N+](=O)[O-])nc1Oc1ccc(Br)cc1 -1%
C=CCn1c(CCNC(=O)c2ccccc2F)nnc1SCC(=O)Nc1ccc(OC)cc1 0%
CC(C)(C)c1nnc(N/N=C/c2ccc(O)cc2)n(N)c1=O -7%
Cc1cc(C)n(-c2ccc3nncn3n2)n1 2%
CCCCc1ccc(NC(=S)N2CCCC(CO)C2)cc1 (stereo unspecified) -7%
O=C(Nc1ccc2c(c1)CCC2)c1ccc(Br)s1 0%
O=C(CP(=O)(c1ccccc1)c1ccccc1)N1CCOCC1 -6%
COc1ccc(C2CC(c3ccccc3)=NN2C(=O)COC(=O)COc2ccccc2)cc1 (stereo unspecified) -5%
CCO[C@H]1OC(C(=O)N2CCN(Cc3ccccc3)CC2)=C[C@@H](c2cn(C(C)=O)c3ccccc23)[C@@H]1CCCO -3%
Cc1ccc(S(=O)(=O)N2CCOCC2)cc1C(=O)OC1CCCCC1=O (stereo unspecified) -7%
COC(=O)c1sc2[nH]c(=S)n(N)c(=O)c2c1C -22%
CSCc1cc(N2CCOCC2)nc(SCc2ccc(Cl)cc2Cl)n1 -11%
O=C(O)/C=C/c1ccc(S(=O)(=O)N2CCCCCC2)cc1 0%
CC1=NN(C(=O)CCCc2ccccc2)C(O)(C(F)(F)F)C1 (stereo unspecified) -2%
CN(C)N(C)C(=O)C(O)(c1ccccc1)c1ccccc1 -2%
C/C(=N\NC(=O)c1cccc(N2CCCC2=O)c1)c1ccc(N)cc1 -7%
O=C(c1ccc(Cl)c([N+](=O)[O-])c1)N1CCN(c2ccccc2)CC1 -4%
O=C(CSc1nn(-c2ccc(F)cc2)c(=S)s1)NC1CCS(=O)(=O)C1 (stereo unspecified) -1%
CCN(CC)S(=O)(=O)c1ccc(N2CCCC2)c(NS(=O)(=O)c2cccs2)c1 -5%
c1ccc2c(c1)CSc1sccc1C2=C1CCNCC1 -4%
CCCC1NC(=S)NC(C)=C1C(C)=O (stereo unspecified) -2%
CCOc1cc(NC(=S)NCCCOC)c(OCC)cc1NC(=O)c1ccco1 -11%
CCc1c(SCCC(=O)O)nc2ccccc2c1C -7%
OCCNCCOc1ccc(Cl)c(Cl)c1 -5%
Cn1c(-c2sccc2OCc2cccc(C(F)(F)F)c2)n[nH]c1=S -24%
O=C(NNC(=O)c1ccc(Cl)cc1Cl)c1cccs1 -1%
CSc1ccc(/C=N/N2CCN(Cc3ccccc3Cl)CC2)cc1 -8%
COc1ccc(C2OCC3(CO2)SC(=O)NC3=O)cc1OC (stereo unspecified) -1%
Cc1nc(CC(=O)NNS(=O)(=O)c2ccc(F)c(Cl)c2)cs1 1%
Cc1ccc2nc(-c3ccncc3)cc(C(=O)Nc3ccc(OC(F)F)cc3)c2c1 1%
COc1ccccc1C1CC(=O)n2c(nc(-c3ccccc3)c2-c2ccccc2)S1 (stereo unspecified) -4%
CN(Cc1ccccn1)Cc1nc(-c2ccc(Cl)cc2)no1 -6%
O=C(CC1SCCNC1=O)Nc1ccc(Cl)c(Cl)c1 (stereo unspecified) -1%
Cc1cc(C)n(CC(=O)Nc2ccc([N+](=O)[O-])cc2)n1 0%
Cc1c(CN2CCCCC2)c(O)n(CCO)c(=O)c1C#N -3%
CCNC(=O)CC1C(=O)N(c2ccc(F)cc2)C(=O)N1Cc1cccs1 (stereo unspecified) -6%
